About 2,200 (0.76%) of roughly 290,000 compounds were called active. The entries come from a sample that favours actives as a whole. A number with no mark means an inactive call. Cut-off read from the data, not from the text of the source: active = inhibition above about 30%; inconclusive = no clear call, values can overlap the other calls; inactive = below that.
Molecular target: Protein RecA (Mycobacterium tuberculosis (strain ATCC 25618 / H37Rv)) (UniProt P9WHJ3)
Assay: Mtb RecA intein splicing inhibitors, primary screen, biochemical, fluorescence, HTS (AID 2221);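 note: 0% = vehicle wells and 100% = reference inhibitor control wells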
Settings: cell-free RecA intein splicing, stronger effect = higher value, concentration not given here

Chain of Protein RecA (Mycobacterium tuberculosis (strain ATCC 25618 / H37Rv)) (P9WHJ3 whole entry, looked up): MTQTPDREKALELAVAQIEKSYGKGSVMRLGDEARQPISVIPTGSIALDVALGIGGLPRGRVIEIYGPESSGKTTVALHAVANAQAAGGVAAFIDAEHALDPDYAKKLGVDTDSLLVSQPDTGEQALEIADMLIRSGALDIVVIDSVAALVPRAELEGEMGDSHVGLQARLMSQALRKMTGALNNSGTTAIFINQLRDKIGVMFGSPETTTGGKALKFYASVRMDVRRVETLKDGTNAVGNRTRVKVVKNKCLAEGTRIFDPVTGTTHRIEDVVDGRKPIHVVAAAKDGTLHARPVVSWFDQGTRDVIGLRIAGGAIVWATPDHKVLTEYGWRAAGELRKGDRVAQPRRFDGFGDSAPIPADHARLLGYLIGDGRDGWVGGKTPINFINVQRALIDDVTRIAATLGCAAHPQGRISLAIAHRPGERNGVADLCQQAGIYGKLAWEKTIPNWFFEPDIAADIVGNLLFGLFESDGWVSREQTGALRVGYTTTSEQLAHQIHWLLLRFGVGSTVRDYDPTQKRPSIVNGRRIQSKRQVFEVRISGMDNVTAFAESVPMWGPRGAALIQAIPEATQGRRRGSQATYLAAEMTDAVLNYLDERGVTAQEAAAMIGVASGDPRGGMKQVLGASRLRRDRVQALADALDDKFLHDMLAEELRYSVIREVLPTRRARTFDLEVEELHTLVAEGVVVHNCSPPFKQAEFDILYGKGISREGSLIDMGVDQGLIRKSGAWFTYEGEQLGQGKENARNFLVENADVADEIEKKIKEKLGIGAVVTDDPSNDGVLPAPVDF

| SMILES | inhibition |
| --- | --- |
| O=C(CSc1nc2ccccc2c(=O)[nH]1)Nc1nc(-c2ccc(Br)cc2)cs1 | 1.49% |
| CCC(C)[C@H](NC(=O)N1CCn2c1nc1ccccc12)C(=O)NCc1ccc(OC)cc1 (stereo partly specified) | 2.07% |
| Cc1ccc(CN2CCN(c3ncccn3)CC2)c(C)c1 | 0.612% |
| CCOc1ccc(C(CC(=O)O)NC(=O)Cc2ccccc2)cc1OC (stereo unspecified) | -1.09% |
| CC1=NNC(=O)C1Cc1c(Cl)cccc1Cl (stereo unspecified) | 90.8% (active) |
| COCCCC1CCN(C(=O)C2CCC(=O)N(C3CCCCCC3)C2)CC1 (stereo unspecified) | -0.89% |
| C/C(=N\NC(=O)COc1ccc(C)cc1[N+](=O)[O-])c1ccc2c(c1)OCCO2 | 1.11% |
| COc1ccc(N(CC(=O)NCC2CCCO2)C(=O)CCC(=O)Nc2nccs2)c(OC)c1 (stereo unspecified) | 1.28% |
| O=C(c1[nH]ncc1-c1ccc(Cl)cc1)C1CO1 (stereo unspecified) | 33% (active) |
| COc1ccccc1CN1CCCC(N2CCN(c3ccc(F)cc3)CC2)C1 (stereo unspecified) | 1.51% |
| CCOC(=O)c1ccccc1C(=O)N1CCOCCOCCOCC1 | 0.452% |
| Cc1ccc(Sc2cc(N3CCOCC3)nc(-c3ccccc3)n2)cc1 | -0.766% |
| CCN1CCN(c2ccc(NC(=O)c3cnccn3)cc2)CC1 | -0.413% |
| CC(OC(=O)CNC(=O)c1cccc(F)c1)C(=O)NC1CCCCC1C (stereo unspecified) | -0.912% |
| Cc1ccc(OCCCn2c(=O)oc3ccccc32)cc1 | 2.53% |
| COc1cccc(CNC(=O)C2CCCN(c3ncnc4c3nc3n4CCCCC3)C2)c1 (stereo unspecified) | 3.28% |
| CCOC(=O)C1=C(C)OC(N)=C(C#N)C1c1cncc(-c2ccc(F)cc2)c1 (stereo unspecified) | 2.26% |
| CCOC(=O)c1c(C)[nH]c(C)c1S(=O)(=O)N(C)CC(=O)Nc1ccccc1C | -2.47% |
| COc1ccc(C(CCN(Cc2ccc(OC)c(OC)c2)C(=O)CCl)c2ccccc2)cc1 (stereo unspecified) | 77.7% (active) |
| CCOC(=O)Nc1sc(C(=O)N(C)C)c(C)c1C(=O)OCC | 1.54% |
| COc1ccc(/C=C2/C(=O)OCc3cc(OC)c(OC)cc32)c(OC)c1 | -0.742% |
| COCCN1CCN(C(=O)c2cc(COc3ccc(F)cc3Cl)on2)CC1 | -1.15% |
| CCC(C)N(C(=O)Cn1nc(C)c([N+](=O)[O-])c1C)C1CCS(=O)(=O)C1 (stereo unspecified) | 2.19% |
| O=C(Nc1ccccc1Cl)/C(Cl)=C(\Cl)S(=O)c1ccccc1 (stereo unspecified) | 97% (active) |
| CC(=O)C12CC(C)=C(C)CC1CC1C3CCC4=CC(=O)CCC4(C)C3CCC12C (stereo unspecified) | 36% (active) |
| CC(C)C(NC(=O)C1CCC(C(C)(C)C)CC1)C(=O)NCCCN1CCCCC1 (stereo unspecified) | 0.406% |
